Eight compounds from PubChem BioAssay (EPA / NIEHS) can be followed below.

Results filed as inconclusive are left out. More than one record can exist for a structure, and the calls need not agree. Active and inactive are the calls of the source. Rule for the calls: active = hit-call score of the fitted dose curve at least 0.9, where 1 is the maximum; inconclusive = response in the unintended direction; inactive = score below 0.9.

mouse Estrogen Receptor alpha (Era), Esr1 (gene 13982), sequence (P19785 whole entry, looked up): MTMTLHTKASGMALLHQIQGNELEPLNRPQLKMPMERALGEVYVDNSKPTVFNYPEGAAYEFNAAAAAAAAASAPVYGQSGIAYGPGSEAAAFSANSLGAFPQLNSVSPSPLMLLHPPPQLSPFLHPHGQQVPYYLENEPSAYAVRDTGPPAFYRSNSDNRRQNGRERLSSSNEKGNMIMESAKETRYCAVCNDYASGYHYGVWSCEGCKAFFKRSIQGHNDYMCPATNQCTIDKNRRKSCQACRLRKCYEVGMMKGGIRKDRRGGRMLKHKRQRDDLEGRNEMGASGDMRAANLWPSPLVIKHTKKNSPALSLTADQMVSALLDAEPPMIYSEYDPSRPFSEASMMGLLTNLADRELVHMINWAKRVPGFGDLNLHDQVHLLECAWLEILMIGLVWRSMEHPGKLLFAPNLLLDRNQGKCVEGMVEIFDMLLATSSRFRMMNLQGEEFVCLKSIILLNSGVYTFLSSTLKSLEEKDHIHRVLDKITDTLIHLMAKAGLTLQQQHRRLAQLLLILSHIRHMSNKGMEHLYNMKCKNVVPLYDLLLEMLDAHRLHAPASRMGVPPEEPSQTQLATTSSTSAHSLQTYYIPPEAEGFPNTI

This experiment has as its target mouse Estrogen Receptor alpha (Era), Esr1 (gene 13982) (UniProt P19785). As to the kind of experiment: NVS_NR_mERa: NovaScreen (NVS) Nuclear Receptor Binding Assay for mouse Estrogen Receptor alpha (Era) (AID 2283378).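 Note: hit means loss of bound radioligand signal relative to DMSO.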 The procedure: NVS_NR_mERa is a biochemical, single-readout assay that uses extracted gene-proteins in a cell-free assay. Measurements were taken 18 hours after chemical dosing in a 96-well plate.NVS_NR_mERa is one of one assay component(s) measured or calculated from the NVS_NR_mERa assay. It is designed to make measurements of radioligand binding, a form of binding reporter, as detected with scintillation counting signals by Filter-based radiodetection technology.Data from the assay component NVS_NR_mERa was analyzed into 1 assay endpoint. This assay endpoint, NVS_NR_mERa, was analyzed in the positive analysis fitting direction relative to DMSO as the negative control and baseline of activity. Using a type of binding reporter, loss-of-signal activity can be used to understand changes in the binding as they relate to the gene Esr1. Furthermore, this assay endpoint can be referred to as a primary readout, because the performed assay has only produced 1 assay endpoint. To generalize the intended target to other relatable targets, this assay endpoint is annotated to the nuclear receptor intended target family, where the subfamily is steroidal.
Binding assays used specific radioligands (tritiated, iodinated) with non-radioactive competitive displacement ligands in agonist or antagonist protocols (as indicated) and various reference compounds and inhibitors to titrate specific binding to receptors and transporters. Most enzyme assays (CYPs, kinases, phosphatases, proteases, HDACs) used recombinant protein and specific substrates (fluorescence mostly, some colorimetric and radioactive) and inhibitors, followed by a biochemical separation of substrate and product. All assays for the biochemical HTS were initially run in duplicate at a single concentration (10 uM for CYP450 assays and 25 uM for all others). […] Each assay was run with positive and negative controls, and concurrent controls on every plate. The follow-up (secondary) screen tested active chemical-pairs in concentration series, as well as a few additional assays not tested in the primary screen, some selected negative inactives, and several cases re-run in the concentration series for confirmatory purposes.
With `CCCCOC(=O)c1ccccc1C(=O)OCCCC`, the AC50 was 25 µM (active) and the compound was called inactive.
For `CCNc1nc(Cl)nc(NC(C)C)n1`, the compound was called inactive and the AC50 was 6.81 µM (active).
For the compound `C=CC1(C)OC(=O)N(c2cc(Cl)cc(Cl)c2)C1=O` (stereo unspecified), the call was inactive and the AC50 was 10.1 µM (active).
With `COc1ccc(C(c2ccc(OC)cc2)C(Cl)(Cl)Cl)cc1`, the AC50 was 3.48 µM (active).
`COC(=O)c1ccccc1C(=O)OC`: the outcome was inactive.
As to `CON(C)C(=O)Nc1ccc(Cl)c(Cl)c1`, the outcome was inactive.
As to `C=CCC1=C(C)C(OC(=O)C2C(C=C(C)C)C2(C)C)CC1=O` (stereo unspecified), the outcome was inactive.
Turning to `CCCCNC(=O)OCC#CI`, the call was inactive.
